Results filed as inconclusive are left out. Activity calls are given as the source filed them. Calls come from the whole dose curve; as a rule, active = well fitted inhibition curve with a large enough effect; inconclusive = small, poorly fitted or top-dose-only effect; inactive = no such curve, though single readings can be large or run the other way. Numbered stars: 1 amine (or outer) side, 2 acyl side, 3 side chain; on linkers, the order of the positions; unused ones are H or OH. Square brackets hold non-standard residues; d marks the D form. Peptide text beside a SMILES is read from it. X1 = O=C([C@@H](CC(O)CCl)O[*:1])[*:2]; aIle = CC[C@@H](C)[C@H](N)C(=O)O; NMeV = CN[C@H](C(=O)O)C(C)C; NMeA = CN[C@@H](C)C(=O)O; βAla = NCCC(=O)O

This assay deals with zebrafish Abcb4 (ABCB1 homolog). In words: qHTS for characterization and localization of zebrafish homologs of the human ABCB1 multidrug transporter: ABCB4 transfected cells. The settings on record: CellTiter-Glo viability luminescence, 72 h; series mostly up to 15.2 µM; activity change, negative = inhibition: at the top concentration. From the text: The zebrafish has emerged as a potential model to study the blood-brain barrier (BBB) given its similarities with mammalian systems. However, little information has been available with regard to homologous ATP-binding cassette transporters expressed at the zebrafish BBB. Two transporters that are highly expressed at the human BBB are P-glycoprotein (P-gp, encoded by the ABCB1 gene) and ABCG2 (encoded by the ABCG2 gene). In this study, we focus on characterization of P-gp homologs in the zebrafish, which has two genes that are homologous to human ABCB1 - abcb4 and abcb5. We generated stably-transfected cell lines to determine their substrate specificities. […] Zebrafish abcb4 also colocalized with claudin 5 expression in brain endothelial cells.
A high-throughput screen was performed as previously described on empty vector transfected cells, P-gp-overexpressing MDR-19 cells and cells transfected with full-length zebrafish abcb4 (ZF Abcb4) or abcb5 (ZF Abcb5). Briefly, cells were plated into 1536-well plates at a density of 500 cells/well in 5 uL media. P-gp substrate compounds (approximately 90) selected from our previous study were then added at varying concentrations using a 1536-head pin tool (Kalypsis, San Diego, CA) and plates were incubated at 37C in 5% CO2 for 72 h. CellTiter-Glo reagent (Promega) was dispensed into the wells, incubated for 5 min and luminescence was read on a ViewLux instrument (Perkin-Elmer).
Cytotoxic compounds were defined as those that yielded a curve class of -1.1, -1.2, -2.1, -2.2, -2.3, or -2.4, a maximum response of >50% and an AC50 of < 10 uM. All compounds from screening analysis were tested in Vector (empty vector control), MDR-19 (P-gp overexpressing), zebrafish abcb4 (ZF Abcb4) and abcb5 (ZF Abcb5) expression cell lines.
1. Tobie D Lee, Olivia W Lee, Kyle R Brimacombe, Lu Chen, Rajarshi Guha, Sabrina Lusvarghi, Bethilehem G Tebase, Carleen Klumpp-Thomas, Robert W Robey, Suresh V Ambudkar, Min Shen, Michael M Gottesman, Matthew D Hall. A High-Throughput Screen of a Library of Therapeutics Identifies Cytotoxic Substrates of P-glycoprotein. […]
Regarding `C=CCON=C(C[C@H]1O[C@@H]2O[C@]3(C)CC[C@@H]4[C@H](C)CC[C@@H]([C@H]1C)[C@@]24OO3)[C@H]1O[C@@H]2O[C@]3(C)CC[C@H]4[C@H](C)CC[C@@H]([C@@H]1C)[C@@]24OO3`, the Potency is 1.87 µM (active).
On the same count and under the same terms, next, `C[C@@H]1[C@@H](CC(C[C@H]2O[C@@H]3O[C@]4(C)CC[C@@H]5[C@H](C)CC[C@@H]([C@H]2C)[C@@]35OO4)C[S+](=O)([O-])c2ccc(COC(=O)N(C)C)cc2)O[C@@H]2O[C@]3(C)CC[C@H]4[C@H](C)CC[C@@H]1[C@@]24OO3` (stereo partly drawn): 2.35 µM (active).
In the case of `CC[C@@H](C)[C@@H]1NC(=O)[C@@H]2CCCN2C(=O)[C@@H](CC(O)CCl)OC(=O)CCNC(=O)[C@H](C)N(C)C(=O)[C@H](C(C)C)N(C)C1=O` (stereo partly drawn) (cyclo([NMeA][βAla][X1]P[aIle][NMeV])), the “activity change, negative = inhibition” value is -14.4% (inactive).

The values above are taken from PubChem BioAssay AID1508635 (National Center for Advancing Translational Sciences (NCATS), 2021).
